# Test results: PubChem BioAssay AID449762 (Southern Research Specialized Biocontainment Screening …, 2010)
# Screen size: about 330,000 compounds; about 1,900 (0.58%) were called active. Inconclusive results (about 4%) are left out. Cut-off read from the data, not from the text of the source: inconclusive = inhibition above about 70% without an active follow-up result; inactive = below that. These entries were drawn from the full list. Potency and affinity values are given separately.
# Assay: M. tuberculosis growth inhibition, HTS (AID 449762);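 note: bacterial growth assessed after seven days of incubation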
# Settings: M. tuberculosis H37Rv growth inhibition, 7H9 media; at 25 µM; hits give high values
row,Compound,inhibition
1,CCN1C(=O)CSc2ccc(C(=O)NCc3ccccc3)cc21,-4.41% (inactive)
2,CC(=O)O/C(=C\c1cn(C(C)=O)c2ccccc12)C(=O)O,-13.8% (inactive)
3,CC(=O)n1cc(C=C2C(=O)NC(=O)NC2=O)c2ccccc21,6.36% (inactive)
4,Cc1oc(-c2ccc(Cl)cc2)nc1CS(=O)CC(=O)NC1CCCC1 (centres undefined),-1.04% (inactive)
5,Nc1[nH]n2c(=O)cc(-c3ccccc3)nc2c1N=Nc1ccc(S(N)(=O)=O)cc1,6.74% (inactive)
6,COc1cccc(N=Nc2c(N)[nH]n3c(=O)cc(-c4ccccc4)nc23)c1,54.1% (inactive)
7,Cc1ccc(CNc2nc3ccccc3n3cnnc23)cc1,-11.5% (inactive)
8,CCc1ccc(Nc2oc(C)cc(=O)c2C(C)=O)cc1,70% (inactive)
9,C/C(=N\N=C(/N)SC1CC(=O)N(c2ccccc2)C1=O)c1cccs1 (centres undefined),-5.01% (inactive)
10,C/C(=N\N=C(/N)SC1CC(=O)N(c2cccc(Cl)c2)C1=O)c1cccs1 (centres undefined),15.1% (inactive)
11,O=C(C1CC=CCC1)N1CCC(CO)(Cc2ccc(Cl)cc2)CC1 (centres undefined),14.7% (inactive)
12,CCCCNc1nc(Nc2ccc(C)c(Cl)c2)c2cnn(C)c2n1,10.1% (inactive)
13,CCCNc1nc(Nc2ccc(C)c(Cl)c2)c2cnn(C)c2n1,14.2% (inactive)
14,CC(C)(C)/C(Cn1cncn1)=N\OC(=O)Nc1ccc(Cl)cc1,11.8% (inactive)
15,CN(Cc1nccs1)C(=O)CC1C(=O)NCCN1Cc1ccc(-c2ccccc2)cc1 (centres undefined),-5.55% (inactive)
16,Cc1nc2cc(C(=O)N3CCC4(CC3)OCCO4)ccc2n1-c1ccc(Br)cc1,9.84% (inactive)
17,CC(C)OC(=O)CSc1nc(N2CCOCC2)c2c(c1C#N)CC(C)(C)OC2,35.4% (inactive)
18,COC(=O)CSc1nc(N2CCOCC2)c2c(c1C#N)CC(C)(C)OC2,4.99% (inactive)
19,Cc1ccc(N(C(=O)Cn2nnc(-c3ccc(F)cc3)n2)C(C(=O)NC(C)(C)C)c2ccncc2)cc1 (centres undefined),7.5% (inactive)
20,C#Cc1ccc(CN2CCN(Cc3ccsc3)C(CCO)C2)cc1 (centres undefined),-1.98% (inactive)
21,N#CCCN(C(=O)COC(=O)CNC(=O)c1ccc(-c2ccccc2)cc1)c1ccc(F)cc1,67.5% (inactive)
22,C/C(=N\NC(N)=S)c1ccccc1,0.26% (inactive)
23,CCCCc1ccc(/C(C)=N/NC(=O)C2CCCC2)cc1,-4.47% (inactive)
24,Cc1ccccc1C(=O)Nc1cccc(N)c1,-3.59% (inactive)

row,Compound,inhibition
1,Cc1ccc(S(=O)(=O)NCCCCCC(=O)Nc2c(C)n(C)n(-c3ccccc3)c2=O)cc1,-4.12% (inactive)
2,CCCCN(C(=O)c1c(C)noc1C)c1c(N)n(CCC)c(=O)[nH]c1=O,-2.29% (inactive)
3,Cc1ccc(/C=C/C(=O)Nc2ccc(S(=O)(=O)Nc3onc(C)c3C)cc2)cc1,-4.61% (inactive)
4,COCCCNC(=O)/C(C#N)=C/c1c(N2CCN(c3ccccc3)CC2)nc2c(C)cccn2c1=O,4.49% (inactive)
5,COCCNC(=O)/C(C#N)=C/c1c(N2CCN(c3cccc(Cl)c3)CC2)nc2c(C)cccn2c1=O,8.89% (inactive)
6,CCOc1ccc(NC(=O)/C(=C\c2ccc(OC(C)=O)c(OC)c2)NC(C)=O)cc1,4.59% (inactive)
7,Cc1ccc(-c2nc(CS(=O)CC(=O)NCCN3CCCCC3C)c(C)o2)cc1 (centres undefined),-3.03% (inactive)
8,CN(C)/N=C/C=C1\CC/C(=C\c2ccc(Br)cc2)C1=O,3.13% (inactive)
9,CC(C)c1ccc(/C=C2\CC/C(=C\C=N\N(C)C)C2=O)cc1,-3.15% (inactive)
10,Cc1cc(-n2nc(C)cc2C)nc(N)n1,-2.23% (inactive)
11,CCOC(=O)c1c(-c2ccc(F)cc2)csc1NC(=O)CN1C(=O)NC2(CCCCC2C)C1=O (centres undefined),4.04% (inactive)
12,COc1ccc(/C=C/c2c(-c3ccc(OC)cc3)oc3cccnc23)cc1,-6.31% (inactive)
13,COc1ccc(/C=C/c2c(-c3ccc(OC)cc3)oc3ccccc23)cc1,-5.2% (inactive)
14,COc1ccc(C2C3=C(CC(C)(C)CC3=O)Nc3c2c(=O)n(C)c(=O)n3C)cc1OC (centres undefined),-2.26% (inactive)
15,O=C(Cc1ccc([N+](=O)[O-])cc1)NCc1ccccc1Cl,0.6% (inactive)
16,CCOC(=O)Cc1csc(NC(=O)CSc2nnc(-c3ccncc3)n2Cc2ccco2)n1,2.42% (inactive)
17,CC(C)c1onc(C(=O)N2CCN(c3ccccc3)CC2)c1[N+](=O)[O-],-4.37% (inactive)
18,Cc1ccc(SCC(=O)OCC(=O)N(CCC#N)c2ccccc2)cc1C,27.2% (inactive)
19,Cc1ccc(N(CCC#N)C(=O)COC(=O)c2cc(C)oc2C)cc1,-1.99% (inactive)
20,CC1(c2ccc3ccccc3c2)NC(=O)N(CC(=O)N2CCN(Cc3ccccc3)CC2)C1=O (centres undefined),-2.77% (inactive)
21,Cc1cc(NC(=O)c2cccnc2)ccc1NC(=O)c1cc2ccccc2o1,5.9% (inactive)
22,Cc1[nH]n(-c2ccccc2)c(=O)c1-c1ccccc1,2.82% (inactive)
23,Cc1cc(-c2c(C)[nH]n(-c3ccccc3)c2=O)n(-c2ccccc2)n1,-6.21% (inactive)
24,O=C(Cc1ccc(Cl)cc1)N/N=C/c1cccc(O)c1,9.69% (inactive)

row,Compound,inhibition
1,CCc1ccc(N=C2NC(=O)/C(=C/c3cc(OC)c(OC)c(OC)c3)S2)cc1,6.19% (inactive)
2,COc1cc(/C=C2\SC(=Nc3ccc(O)cc3)NC2=O)cc(OC)c1O,2.36% (inactive)
3,COc1cccc(NC(=O)Nc2cc(C(=O)O)ccc2C)c1,16.4% (inactive)
4,O=C(CC1(O)C(=O)N(Cc2ccccc2Cl)c2ccccc21)c1ccco1 (centres undefined),7.75% (inactive)
5,CCc1cccc2c(C(=O)C(NCCOC)c3ccccc3)c[nH]c12 (centres undefined),-0.65% (inactive)
6,Cc1ccc(C(=O)Nc2cc([N+](=O)[O-])ccc2C)cc1,10.4% (inactive)
7,CC(C)C(=O)Nc1cccc(-c2nc3ccccc3o2)c1,-4.29% (inactive)
8,CC(=O)Nc1cccc(-c2nc3ccccc3c(=O)o2)c1,8.2% (inactive)
9,CC(C)N(C(C)C)S(=O)(=O)c1ccc(NN)nc1,10% (inactive)
10,CCCn1c(N2CCN(C(=O)Nc3ccc(Cl)cc3)CC2)nc2ccccc21,-1.4% (inactive)
11,CCn1c(N2CCN(Cc3ccc([N+](=O)[O-])cc3)CC2)nc2ccccc21,2.71% (inactive)
12,CC1CC1C(=O)OCC(=O)NC(=O)c1ccc(C(C)(C)C)cc1 (centres undefined),4.17% (inactive)
13,CC1C(C#N)=C(SCC(N)=O)NC2=C1C(=O)CC(C)(C)C2 (centres undefined),0.02% (inactive)
14,CC(=O)NNC(=O)CCn1nnc(-c2ccc(Cl)cc2)n1,0.1% (inactive)
15,COC(=O)c1nnn(CC(=O)NC(=O)Nc2cccc(C)c2C)c1C(=O)OC,-2.49% (inactive)
16,CCc1cc(C(N)=S)ccn1,40.1% (inactive)
17,CCc1ccc(C(N)=S)cc1,40.3% (inactive)
18,CCOC(=O)c1[nH]c2ccc(F)cc2c1NC(=O)CCN1CCOCC1,7.04% (inactive)
19,CCOc1ccccc1-c1nc(SCC(=O)O)n[nH]1,2.12% (inactive)
20,CCC(=O)c1c[nH]c(C(=O)NCc2cccc(C(F)(F)F)c2)c1,3.92% (inactive)
21,CCN1CC=C(c2c[nH]c3ccccc23)CC1,4.32% (inactive)
22,C1=C(c2c[nH]c3ccccc23)CCN(Cc2ccccc2)C1,8.31% (inactive)
23,Cc1ccc(S(=O)(=O)Nc2ccc(N=Nc3ccc(O)cc3)cc2)cc1,7.49% (inactive)
24,Cc1cc(=O)oc2cc(NC(=O)C(C)Oc3cccc(Cl)c3)ccc12 (centres undefined),4% (inactive)

row,Compound,inhibition
1,CCOC(=O)c1c(C)[nH]c(C(=O)COC(=O)c2ccc(O)cc2)c1C,-6.58% (inactive)
2,OC(CN1CCCCC1)Cn1c2ccccc2c2ccccc21 (centres undefined),8.7% (inactive)
3,O=c1c2ccccc2n(CC(O)CN2CCCCC2)c2ccccc12 (centres undefined),-4.66% (inactive)
4,CC(C)(C)OC(=O)N[C@@H](Cc1ccccc1)C(=O)N1CCC(C(=O)NCC(=O)O)CC1,-2.02% (inactive)
5,Cc1cccc(N2CCN(C(=O)CCCn3c(=O)[nH]c4ccsc4c3=O)CC2C)c1 (centres undefined),6.71% (inactive)
6,CCn1nc(C)cc1C(=O)N1CCCC(C(=O)c2ccc3ccccc3c2)C1 (centres undefined),0.73% (inactive)
7,CCc1ccc2c(c1)[C@]1(C(=O)N2)[C@@H]2C(=O)N(Cc3ccccc3)C(=O)[C@@H]2[C@@H]2CCCN21,-2.59% (inactive)
8,Cc1ccc(C(=O)N/N=c2\sc3ccccc3n2C)cc1,10.5% (inactive)
9,COc1cccc(C(=O)N/N=c2\sc3ccccc3n2C)c1,29.6% (inactive)
10,Cc1ccc(S(=O)(=O)N2CCOCC2)cc1C(=O)NC(=S)N1CC(C)OC(C)C1 (centres undefined),-0.86% (inactive)
11,Cc1ccc(/C=N/NC(=O)c2cccs2)s1,43% (inactive)
12,O=C(N/N=C\c1ccc(Cl)s1)c1cccs1,63.3% (inactive)
13,CC1(C)CC(=O)C=C(c2cccc(Br)c2)C1,-4.12% (inactive)
14,COc1cc(-c2nnc(SCC(=O)Nc3ccc(C(=O)O)cc3)o2)cc(OC)c1OC,-0.72% (inactive)
15,COc1cc(NC(=O)C2CCN(S(=O)(=O)c3ccc(N4CCCC4=O)cc3)CC2)cc(OC)c1,8.33% (inactive)
16,C=CCNC(=O)N1CCC(c2nc3ccccc3s2)CC1,-8.35% (inactive)
17,Oc1cccc(/C=N/NC(=S)NCCN2CCOCC2)c1O,-1.62% (inactive)
18,S=C(NCCN1CCOCC1)N/N=C/c1ccccc1,-4.03% (inactive)
19,CCCn1c(SCC(=O)Nc2ccc(S(=O)(=O)N(C)C)cc2)n[nH]c1=O,-9.52% (inactive)
20,CCn1c(SCC(=O)Nc2ccc3c(c2)OCO3)nnc1C(C)C,-4.67% (inactive)
21,COc1ccc(C2=NN(C(=O)COC(=O)c3ccc(NC(=O)CC#N)cc3)C(c3ccco3)C2)cc1 (centres undefined),-7.88% (inactive)
22,COc1ccc(C2CC(c3ccccc3)=NN2C(=O)COC(=O)c2ccc(S(C)(=O)=O)cc2)cc1 (centres undefined),1.53% (inactive)
